Test results published in PubChem BioAssay (EPA / NIEHS).
Inconclusive results are not listed. Activity calls are given as the source filed them. How the source made its calls, unless noted: active means hit-call score of the fitted dose curve at least 0.9, where 1 is the maximum; inactive means score below 0.9.

Experiments:
[1] = read-out: Collagen I, COL1A1 (gene 1277); assay: BSK_MyoF_CollagenI: BioMAP Diversity Plus: MyoF Assay for Collagen I Biomarker Activity (AID 2284238); settings: primary human lung fibroblasts
Procedure, shortened: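 Lung fibroblasts (human primary) dosed, 24 h; Collagen I by ELISA; positive-direction fit vs DMSO control. Parallel SRB total-protein staining (0.1% SRB, 10% TCA fixation, 560 nm) flags overt cytotoxicity.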

[2] = read-out: Collagen III, COL3A1 (gene 1281); assay: BSK_MyoF_CollagenIII: BioMAP Diversity Plus: MyoF Assay for Collagen III Biomarker Activity (AID 2284239); settings: primary human lung fibroblasts
Procedure, shortened: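 ELISA read-out of collagen III from human lung fibroblasts after 24 h of chemical treatment. The DMSO control served as negative control and baseline, with values fitted in the positive direction.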

[3] = read-out: Interleukin 2 (IL2), IL2 (gene 3558); assay: BSK_BT_xIL2: BioMAP Diversity Plus: BT Assay for Interleukin 2 (IL2) Biomarker Activity (AID 2284245); settings: primary human B cells with PBMC
Procedure, shortened: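 Readout: supernatant IL-2 via Luminex xMAP after 24 h chemical dosing of a B cell/PBMC primary human co-culture. DMSO serves as negative control and baseline; increases in signal were fitted.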

[4] = read-out: Basic fibroblast growth factor (bFGF), FGF2 (gene 2247); assay: BSK_MyoF_bFGF: BioMAP Diversity Plus: MyoF Assay for Basic fibroblast growth factor (bFGF) Biomarker Activity (AID 2284246); settings: primary human lung fibroblasts
Procedure, shortened: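 Primary human lung fibroblast culture, 24 h compound exposure; ELISA read-out of bFGF. Positive-direction fit vs DMSO baseline. Cytotoxicity: SRB stain (0.1% SRB, 10% TCA fixation, 560 nm) in parallel wells.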

[5] = read-out: Collagen IV, COL4A1 (gene 1282); assay: BSK_MyoF_CollagenIV: BioMAP Diversity Plus: MyoF Assay for Collagen IV Biomarker Activity (AID 2284247); settings: primary human lung fibroblasts
Procedure, shortened: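 ELISA read-out of Collagen IV in lung fibroblast cultures, 24 h post-dosing; gain of signal relative to DMSO vehicle baseline defines activity.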

[6] = read-out: Plasminogen activator inhibitor-1 (PAI1), SERPINE1 (gene 5054); assay: BSK_MyoF_PAI1: BioMAP Diversity Plus: MyoF Assay for Plasminogen activator inhibitor-1 (PAI1) Biomarker Activity (AID 2284256); settings: primary human lung fibroblasts
Procedure, shortened: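 Primary human lung fibroblasts are dosed and incubated 24 h. PAI-1 is then measured by ELISA, while parallel cultures undergo SRB staining for overt cytotoxicity. Increases over DMSO define activity.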

[7] = read-out: Interleukin-8 (IL8), CXCL8 (gene 3576); assay: BSK_MyoF_IL8: BioMAP Diversity Plus: MyoF Assay for Interleukin-8 (IL8) Biomarker Activity (AID 2284261); settings: primary human lung fibroblasts
Procedure, shortened: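 IL-8 levels were measured by ELISA in human lung fibroblasts harvested 24 h after compound addition. Responses were analysed as gain of signal over the DMSO baseline.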

[8] = BSK_MyoF_SRB: Viability Assessment in the BioMAP Diversity Plus: MyoF Assay (AID 2284267); settings: primary human lung fibroblasts;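 further: total protein by SRB absorbance in parallel cultures as cytotoxicity measure; cells assessed 24 h after compound addition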
Procedure, shortened: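 Lung fibroblast cultures, 24 h post-dose; fix 10% TCA, stain 0.1% SRB, read 560 nm. Signal = total protein as cytotoxicity measure; fitted relative to DMSO negative control.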

[9] = read-out: Matrix Metallopeptidase 1 (MMP1), MMP1 (gene 4312); assay: BSK_MyoF_MMP1: BioMAP Diversity Plus: MyoF Assay for Matrix Metallopeptidase 1 (MMP1) Biomarker Activity (AID 2284268); settings: primary human lung fibroblasts
Procedure, shortened: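 Lung fibroblast cultures were dosed with test chemicals and, after 24 h, MMP1 levels were measured by ELISA; responses were referenced to DMSO and analysed for increases.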

[10] = read-out: TIMP metallopeptidase inhibitor 1 (TIMP1), TIMP1 (gene 7076); assay: BSK_MyoF_TIMP1: BioMAP Diversity Plus: MyoF Assay for TIMP metallopeptidase inhibitor 1 (TIMP1) Biomarker Activity (AID 2284269); settings: primary human lung fibroblasts
Procedure, shortened: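 ELISA quantified TIMP-1 levels after 24 h dosing of primary human lung fibroblasts, with DMSO as baseline. Parallel SRB total protein staining (0.1% SRB after TCA fixation, 560 nm) flagged overt cytotoxicity.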

[11] = TAMU_HCS_1.5hr_SingleDonor1434_Cytotoxicity: Cytotoxicity Assessment using High-content Screening (HCS) Fluorescent Imaging for the Texas A&M University (TAMU) 1.5-hr Human Induced Pluripotent Stem Cell (iPSC)-derived Cardiotoxicity Assay (AID 2284234; active means hit-call score of the fitted dose curve at least 0.9, where 1 is the maximum)
Procedure, shortened: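 Nuclear counts from Hoechst 33342 imaging define cytotoxicity here, with EC10 (10% cell-count loss relative to DMSO) as point of departure. iPSC cardiomyocytes received 0.2-100 uM test chemical in 0.5% DMSO for 1.5 h at 37 C.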

[12] = CCTE_Mundy_HCI_Cortical_NOG_BPCount: CCTE's Neurite Outgrowth Assay in rat cortical cells for Branch Point Count, Mundy Lab (AID 2284237)
Procedure, shortened: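 Measured 50.33 h after dosing, this morphology endpoint uses rat primary cortical cultures labelled for betaIII-tubulin. Branch points are quantified by high-content imaging, with DMSO as negative control and baseline.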

[13] = CCTE_Mundy_HCI_hNP1_Casp3_7: CCTE's Caspase-Glo 3/7 Assay in human neuroprogenitor cells for Apoptosis, Mundy Lab (AID 2284240)
Procedure, shortened: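 Neuroepithelial-lineage stem cells from WA09 embryonic cells were treated with chemicals after 40–44 h of culture. Twenty-four hours later, caspase-3/7 activation was detected luminescently after a 30 min room-temperature reagent step, with DMSO as baseline.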

Measured: AC50

C=C(C)C(=O)O[C@H]1C[C@@H]2CC[C@@]1(C)C2(C)C
inactive: [3] | [7] | [9]
active: [1] 29.2 µM | [2] 31.9 µM | [4] 31.3 µM | [5] 25 µM | [6] 29.5 µM | [8] 34.8 µM | [10] 32.3 µM

c1ccc2sc(SN(C3CCCCC3)C3CCCCC3)nc2c1
active: [9] 6.26 µM
not listed: [11] | [12] | [13]
inactive: all other assays above

Cc1ccc(O)c(C(C)(C)C)c1
active: [1] 35.4 µM | [2] 30.3 µM | [4] 36.1 µM | [6] 31.6 µM | [8] 34.3 µM | [10] 33.7 µM
inactive: [3] | [5] | [7] | [9]

c1ccc2c(c1)c1cccc3ccc4cccc2c4c31
active: [5] 0.0413 µM | [6] 0.016 µM
not listed: [12] | [13]
inactive: all other assays above

CCCCC(CC)COC(=O)/C=C\C(=O)OCC(CC)CCCC (stereo not given)
active: [3] 20 µM
not listed: [11] | [12] | [13]
inactive: all other assays above

O=C1CCCCCCCCCCCCCCO1
active: [1] 8.87 µM | [2] 20 µM | [3] 32.9 µM | [9] 20 µM
not listed: [11] | [12] | [13]
inactive: all other assays above

CCCCC/C=C/C=C/C=O
active: [1] 32.4 µM | [2] 32.2 µM | [3] 31.4 µM | [4] 36.8 µM | [5] 10.5 µM | [6] 29.4 µM | [8] 32 µM | [10] 34.2 µM
inactive: [7] | [9]

CC(C)(COC(=O)c1ccccc1)COC(=O)c1ccccc1
not listed: [11] | [12] | [13]
inactive: all other assays above

BrC1CCC(Br)C(Br)CCC(Br)C(Br)CCC1Br (stereo not given)
active: [3] 25.2 µM | [9] 3.29 µM
not listed: [11] | [12] | [13]
inactive: all other assays above

CCCCCCCCCC=O
active: [5] 7.8 µM | [6] 0.016 µM
not listed: [11] | [12] | [13]
inactive: all other assays above

CCCCC(CC)COCCC#N (stereo not given)
not listed: [11] | [12] | [13]
inactive: all other assays above

CN(CCOc1ccc(CC2SC(=O)NC2=O)cc1)c1ccccn1 (stereo not given)
active: [1] 0.016 µM | [5] 0.111 µM | [6] 0.0541 µM | [9] 20 µM
not listed: [11] | [12] | [13]
inactive: all other assays above

CCn1c2ccccc2c2cc(N)ccc21
not listed: [11] | [12] | [13]
inactive: all other assays above

O=C(O)c1cn(-c2ccc(F)cc2)c2cc(N3CCNCC3)c(F)cc2c1=O
not listed: [11] | [12] | [13]
inactive: all other assays above

C=C[Si](OCC)(OCC)OCC
not listed: [11] | [12] | [13]
inactive: all other assays above

CC(C)c1ccc(C(C)C)cc1
not listed: [11] | [12] | [13]
inactive: all other assays above

CC1COc2ccccc2N1C(=O)C(Cl)Cl (stereo not given)
active: [1] 14.4 µM | [2] 29.6 µM | [5] 2.33 µM | [6] 5.3 µM | [7] 16.1 µM | [8] 20 µM | [9] 9.41 µM | [10] 4.69 µM
inactive: [3] | [4]

CC(C)Oc1ccccc1O
not listed: [11] | [12] | [13]
inactive: all other assays above

CCc1c(C)cc(N)c(CC)c1N
not listed: [11] | [12] | [13]
inactive: all other assays above

Nc1cc([N+](=O)[O-])ccc1Cl
not listed: [11] | [12] | [13]
inactive: all other assays above

O=C(O)C[C@H](O)C[C@H](O)/C=C/c1c(C2CC2)nc2ccccc2c1-c1ccc(F)cc1
inactive: [1] | [4] | [5] | [10]
active: [2] 2.16 µM | [3] 5 µM | [6] 5 µM | [7] 1.1 µM | [8] 3.1 µM | [9] 0.498 µM

CN(C)C(=N)N=C(N)N
inactive: [12] | [13]

N#Cc1ccc(CC(=NNC(=O)Nc2ccc(OC(F)(F)F)cc2)c2cccc(C(F)(F)F)c2)cc1
not listed: [11]
inactive: all other assays above

CNC[C@H](O)c1cccc(O)c1
active: [2] 0.016 µM
not listed: [11] | [12] | [13]
inactive: all other assays above
